Records with an inconclusive call do not appear. Active and inactive are the calls of the source. Unless noted, calls follow the shape of the dose curve; as a rule, active = well fitted curve in the direction sought with a large enough effect in the repeat runs; inconclusive = weak or mixed curves; inactive = no such curve, though single readings can be large; an effect the other way counts as inactive or inconclusive.
Legend:
[1] = qHTS assay to identify small molecule antagonists of the estrogen related receptor (ERR) signaling pathway from Tox21 library - cell viability counter screen (AID 1224834); also: nearly all actives have a fitted effect of over 30% in size
Outline: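 Counter screen run in ERR cells (2,000 cells/well): cells pre-incubated 6 h, then treated with compounds for 17.5 h at 37 C. Fluorescence was read 30 min after CellTiter-Fluor addition.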

[2] = biological target: Luciferin 4-monooxygenase (Photinus pyralis) (UniProt P08659); experiment: qHTS assay to identify small molecule inhibitors of firefly luciferase (AID 1224835); also: series mostly up to about 120 µM; nearly all actives have a fitted effect of over 25% in size
Sequence of Luciferin 4-monooxygenase (Photinus pyralis) (P08659 whole entry, looked up): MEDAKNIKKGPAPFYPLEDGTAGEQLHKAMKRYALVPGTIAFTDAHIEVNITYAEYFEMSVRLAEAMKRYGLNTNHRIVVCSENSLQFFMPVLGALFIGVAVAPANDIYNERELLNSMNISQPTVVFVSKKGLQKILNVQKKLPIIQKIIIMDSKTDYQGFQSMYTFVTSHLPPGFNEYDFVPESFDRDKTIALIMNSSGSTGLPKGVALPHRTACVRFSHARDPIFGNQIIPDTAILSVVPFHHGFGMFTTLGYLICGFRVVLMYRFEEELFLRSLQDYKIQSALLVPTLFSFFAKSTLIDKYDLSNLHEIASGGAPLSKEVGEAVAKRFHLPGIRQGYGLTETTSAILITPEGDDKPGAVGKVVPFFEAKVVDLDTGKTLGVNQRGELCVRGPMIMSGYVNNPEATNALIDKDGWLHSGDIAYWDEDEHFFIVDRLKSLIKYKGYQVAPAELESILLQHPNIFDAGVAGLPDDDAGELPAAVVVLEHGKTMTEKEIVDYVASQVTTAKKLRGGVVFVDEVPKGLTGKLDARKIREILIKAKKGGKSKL
Outline: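 Quantitative HTS format; KM concentrations of both substrates. Purified P. pyralis FLuc activity quantified from luminescence images.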

[3] = qHTS assay to identify small molecule agonists of the constitutive androstane receptor (CAR) signaling pathway - cell viability counter screen (AID 1224836); also: series mostly up to about 92 µM; nearly all actives have a fitted effect of over 45% in size
Outline: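 HepG2-CYP2B6-hCAR, 2500 cells/well, 4 h pre-incubation; cpd 15 conc + PK11195 0.75 uM final; 23 h, 37 C/5% CO2; CellTiter-Fluor, fluorescence.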

[4] = qHTS assay to identify small molecule antagonists of the constitutive androstane receptor (CAR) signaling pathway - cell viability counter screen (AID 1224837); also: series mostly up to about 92 µM; nearly all actives have a fitted effect of over 45% in size
Outline: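 CITCO at 50 nM final was added alongside compounds (15 concentrations) to double-stable hCAR/CYP2B6-2.2kb HepG2 cells. Following 23 hr at 37 C, cell viability was quantified by CellTiter-Fluor fluorescence intensity.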

[5] = qHTS assay to identify small molecule antagonists of the estrogen related receptor signaling pathway with the pleiotropic PPARgamma coactivator (PGC) from Tox21 10K library - cell viability counter screen (AID 1224840; active = well fitted cell-killing curve with a large enough effect in the repeat runs, not every such curve was filed as active; also: nearly all actives have a fitted effect of over 40% in size)
Outline: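 Readout: fluorescence intensity from CellTiter-Fluor after 30 min at 37 C/5% CO2. Preceded by 17.5 h treatment of PGC/ERR cells with DMSO-dissolved compounds, added 6 h post-seeding.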

[6] = qHTS assay to identify small molecule agonists of the hypoxia (HIF-1) signaling pathway - cell viability counter screen (AID 1224844; calls by dose curve; also: nearly all actives have a fitted effect of over 50% in size)
Outline: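 In this counter screen, HRE-bla ME-180 cell viability after 17 hrs of compound exposure at 37C was read by CellTiter-Glo luminescence, multiplexed with the beta-lactamase reporter measurement.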

[7] = qHTS assay to identify small molecule agonists of H2AX (AID 1224845; active = well fitted activation curve with a large enough effect in the signal ratio in the repeat runs, not every such curve was filed as active; the % refers to the signal ratio)
Outline: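 Wild-type CHO-K1 cells plated overnight, then exposed 3 hr at 37C to compounds at 15 concentrations (0.76% DMSO). Lysed, then HTRF anti-pH2AX(S139)-cryptate/anti-H2AX-d2 detection after 24 hr at room temperature; emissions 665 and 620 nm.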

[8] = qHTS assay to identify small molecule agonists of the hypoxia (HIF-1) signaling pathway (AID 1224846; active = well fitted activation curve with a large enough effect in the signal ratio in the repeat runs, not every such curve was filed as active; the % refers to the signal ratio)
Outline: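 ME-180 HRE-bla reporter cells; compounds in DMSO, 17 h at 37C; read-out beta-lactamase via CCF4-AM FRET.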

[9] = qHTS assay to identify small molecule agonists of H2AX - cell viability counter screen (AID 1224847; calls by dose curve; also: top concentration of the series differs between compounds; nearly all actives have a fitted effect of over 30% in size)
Outline: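 Cells plated first: CHO-K1, 1000 per well in 10% FBS medium, incubated overnight at 37C. Then 15-point compound titration added (final DMSO 0.76%) for 3 hr. Finally CellTiter-Glo added and luminescence read.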

[10] = qHTS RealTime-Glo MT Cell Viability Assay in HepG2 cells - 24 hour (AID 1224867); also: nearly all actives have a fitted effect of over 50% in size
Outline: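 Cells + NanoLuc/prosubstrate dispensed (600 cells/well) → 5 h at 37 C/5% CO2 → compounds in DMSO transferred → 40 h incubation at 37 C, luminescence read at 0, 8, 16, 24, 32, 40 h.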

[11] = qHTS RealTime-Glo MT Cell Viability Assay in HEK293 cells - 32 hour (AID 1224868); also: top concentration of the series differs between compounds; nearly all actives have a fitted effect of over 50% in size
Outline: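 Tox21 10K qHTS, HEK293, 600 cells/well, RealTime-Glo reagent co-dispensed with cells; 5 h preincubation, compound by pintool, 37 C, luminescence at 0–40 h.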

[12] = A CellTox Green Cytotoxicity Assay to monitor cytotoxicity in HEK293 cells - 0 hour (AID 1224869); also: nearly all actives have a fitted effect of over 50% in size
Outline: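 Real-time, in one plate: 600 HEK293 cells/well with dead-cell DNA dye, pinned compound after 5 h, 37 C incubation over 40 h; viable cells give no appreciable fluorescence.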

[13] = qHTS RealTime-Glo MT Cell Viability Assay in HepG2 cells - 40 hour (AID 1224870); also: nearly all actives have a fitted effect of over 50% in size
Outline: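 HepG2 cells mixed with RealTime-Glo MT reagents (NanoLuc plus cell-permeant prosubstrate) were seeded at 600 cells/well, incubated 5 h at 37 C/5% CO2, then pinned with compounds in DMSO; nonlytic luminescence tracked viability during 40 h treatment.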

[14] = biological target: Thyrotropin receptor (Homo sapiens) (UniProt P16473); experiment: qHTS assay to identify small molecule agonists of the thyroid stimulating hormone receptor (TSHR) signaling pathway (AID 1224843; calls by dose curve; also: nearly all actives have a fitted effect of over 45% in size)
Sequence of Thyrotropin receptor (Homo sapiens) (P16473 whole entry, looked up): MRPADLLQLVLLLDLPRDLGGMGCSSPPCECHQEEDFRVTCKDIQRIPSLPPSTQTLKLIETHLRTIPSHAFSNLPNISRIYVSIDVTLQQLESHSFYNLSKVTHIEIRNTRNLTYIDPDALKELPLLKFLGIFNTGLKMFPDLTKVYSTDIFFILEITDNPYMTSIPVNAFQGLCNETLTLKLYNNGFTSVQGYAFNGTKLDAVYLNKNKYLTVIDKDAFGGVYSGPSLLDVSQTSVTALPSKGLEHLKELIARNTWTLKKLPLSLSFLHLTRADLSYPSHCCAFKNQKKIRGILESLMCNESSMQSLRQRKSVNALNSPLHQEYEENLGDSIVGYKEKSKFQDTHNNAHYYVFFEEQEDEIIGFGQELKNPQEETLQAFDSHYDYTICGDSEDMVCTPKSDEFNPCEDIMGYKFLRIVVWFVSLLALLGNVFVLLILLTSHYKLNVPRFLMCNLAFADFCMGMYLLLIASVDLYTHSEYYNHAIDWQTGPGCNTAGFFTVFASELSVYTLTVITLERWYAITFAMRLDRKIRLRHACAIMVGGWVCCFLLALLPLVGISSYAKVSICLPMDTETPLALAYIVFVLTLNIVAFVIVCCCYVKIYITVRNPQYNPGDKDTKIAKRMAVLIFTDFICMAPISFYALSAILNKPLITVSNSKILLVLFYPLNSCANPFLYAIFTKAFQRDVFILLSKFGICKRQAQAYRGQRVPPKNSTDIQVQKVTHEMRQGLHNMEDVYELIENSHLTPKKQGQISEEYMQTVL
Outline: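 Using 15 concentrations per compound in triplicate, cAMP production was monitored in TSHR-HEK293 cells after 30 min compound incubation at RT; HTRF reagents followed, with fluorescence intensity recorded after 1 h.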

[15] = biological target: Nuclear receptor subfamily 1 group I member 3 (Homo sapiens) (UniProt Q14994); experiment: qHTS assay to identify small molecule agonists of the constitutive androstane receptor (CAR) signaling pathway (AID 1224839); also: series mostly up to about 92 µM; nearly all actives have a fitted effect of over 15% in size
Sequence of Nuclear receptor subfamily 1 group I member 3 (Homo sapiens) (Q14994 whole entry, looked up): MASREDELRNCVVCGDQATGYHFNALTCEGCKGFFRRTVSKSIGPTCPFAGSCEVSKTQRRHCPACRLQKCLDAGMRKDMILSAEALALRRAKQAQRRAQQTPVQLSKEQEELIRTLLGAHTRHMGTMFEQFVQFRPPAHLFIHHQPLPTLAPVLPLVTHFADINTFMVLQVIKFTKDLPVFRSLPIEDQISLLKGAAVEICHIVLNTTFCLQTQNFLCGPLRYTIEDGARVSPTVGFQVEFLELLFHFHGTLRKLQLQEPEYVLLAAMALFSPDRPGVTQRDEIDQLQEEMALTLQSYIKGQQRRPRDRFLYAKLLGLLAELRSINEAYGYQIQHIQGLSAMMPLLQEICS
Outline: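 HepG2-CYP2B6-hCAR cells, 2500/well, 4 h pre-incubation; compounds 15 conc.; PK11195 0.75 uM final; 24 h, 37 C/5% CO2; ONE-Glo luciferase read.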

[16] = qHTS assay to identify small molecule agonists of the estrogen related receptor signaling pathway with the pleiotropic PPARgamma coactivator (PGC) from Tox21 10K library (AID 1224842); also: nearly all actives have a fitted effect of over 15% in size
Outline: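 PGC/ERR reporter cells (NTP line) were seeded 2,000 per well, rested 6 h at 37 C/5% CO2, then pin-dosed with compounds in DMSO for 18 h at 37 C; luciferase read by One-Glo luminescence after 30 min at room temperature.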

[17] = qHTS assay to identify small molecule antagonists of the estrogen related receptor (ERR) signaling pathway from Tox21 library (AID 1224848); also: nearly all actives have a fitted effect of over 50% in size
Outline: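 Tox21 10K compounds in DMSO tested for ERR pathway antagonism in NTP's ERR cell line; 18 h, 37 C exposure; ONE-Glo luminescence.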

[18] = qHTS assay to identify small molecule agonists of the estrogen related receptor (ERR) signaling pathway from Tox21 library (AID 1224849; calls by dose curve; also: nearly all actives have a fitted effect of over 15% in size)
Outline: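 Luciferase activity in ERR pathway reporter cells served as the agonist readout; exposure lasted 18 h at 37 C, with ONE-Glo detection after 30 min at room temperature.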

[19] = biological target: Nuclear receptor subfamily 1 group I member 3 (Homo sapiens) (UniProt Q14994); experiment: qHTS assay to identify small molecule antagonists of the constitutive androstane receptor (CAR) signaling pathway (AID 1224838); also: potency is read from the fitted curve at half-maximal effect; nearly all actives have a fitted effect of over 40% in size
Outline: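 Inhibition of CITCO-driven (50 nM final) CYP2B6 reporter expression is measured in HepG2 cells stably carrying hCAR. Fifteen compound concentrations are applied for 24 h at 37 C, followed by luciferase luminescence.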

[20] = qHTS assay to identify small molecule antagonists of the estrogen related receptor signaling pathway with the pleiotropic PPARgamma coactivator (PGC) from Tox21 10K library (AID 1224841; call rule not given here)
Outline: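 One-Glo luminescence, measured after half an hour at room temperature, quantified reporter output of PGC/ERR cells. These had been plated at 2,000 per well, incubated 6 h, dosed with compounds in DMSO, then kept 18 h at 37 C.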

Measured: Potency

c1ccc(Cc2ccccc2)cc1
inactive: [1] | [2] | [3] | [4] | [5] | [6] | [7] | [8] | [9] | [10] | [11] | [12] | [13]

CCNS(=O)(=O)c1ccc(C)cc1
inactive: [1] | [2] | [3] | [4] | [5] | [6] | [7] | [8] | [9] | [10] | [11] | [12] | [13]

CC(=O)NC(=O)c1ccccc1O
inactive: [1] | [2] | [3] | [4] | [5] | [14] | [6] | [7] | [8] | [9] | [10] | [11] | [12] | [13]

CC(CO)(CO)[N+](=O)[O-]
inactive: [1] | [2] | [3] | [4] | [5] | [14] | [6] | [7] | [8] | [9] | [10] | [12] | [13]

CC(C)[C@H]1CC[C@@H](C)CC1=O
inactive: [1] | [2] | [3] | [4] | [5] | [14] | [6] | [7] | [8] | [9] | [10] | [11] | [12] | [13]

CN1[C@@H]2CC[C@H]1CC(OC(=O)C(O)c1ccccc1)C2 (stereo partly specified)
inactive: [1] | [2] | [3] | [4] | [15] | [5] | [16] | [14] | [6] | [7] | [9] | [17] | [18] | [10] | [11] | [12] | [13]

Nc1ccn([C@@H]2O[C@H](CO)[C@@H](O)C2(F)F)c(=O)n1
inactive: [1] | [2] | [3] | [4] | [15] | [14] | [6] | [8] | [10] | [12]
active: [19] 596 nM

Nc1ccn([C@@H]2O[C@H](CO)[C@@H](O)C2O)c(=O)n1 (stereo partly specified)
inactive: [1] | [2] | [3] | [4] | [15] | [5] | [20] | [16] | [6] | [8] | [9] | [17] | [18] | [11] | [12] | [13]
